# Sampled rows, rich in hits. Any-hit rate of the full collection: about 19%.
# DT40 TDP1 no CPT: qHTS for Inhibitors of human tyrosyl-DNA phosphodiesterase 1 (TDP1): qHTS in cells in absence of CPT; DT40 Tdp1-/- hTDP1 cells, no CPT, ATP luminescence, 48 h; Potency, µM (series often up to 46.2 µM), for inactives: at the top dose activity change, negative = growth inhibition, actives largely listed as inhibitors; 15% of 420,000 active; AID 686978, 2013; further: potency means the concentration at half of the fitted maximal effect; on the % scale 0 is the no-effect control and ±100 the full control effect; nearly all actives have a fitted effect of over 55% in size
#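 Camptothecin absent (DMSO only). Human TDP1-complemented DT40 knockout cells, 400 cells/well, 37 °C for minimum 48 hr; ATP measured via CellTiter-Glo, 30 min dark incubation, luminescence.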
# Chronic BCR inh: inhibitors of chronic active B-cell receptor signaling | ABC-DLBCL IkBa-CBG/CBR reporter, luminescence ratio, 4 h | Potency, µM (highest dose often 46.1 µM), for the others: at the highest dose activity change, negative = inhibition, usual class: inhibitors | 0.05% of 340,000 active | AID 493014; active means well fitted inhibition curve with a large enough effect in the signal ratio, with a control signal flat, not every such curve was filed as active; inconclusive means small, poorly fitted or top-dose-only effect, or effect the other way, or a change in a side signal; the % refers to the signal ratio;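 further: potency means the concentration at half of the fitted maximal effect; plate controls were basal doxycycline-induced cells for no effect and cells given 10 µM MG132 for full effect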
#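 Compounds up to 46 uM were incubated four hours with TMD8 cells whose green CBG68 luciferase is fused to IkappaBalpha; red CBR luminescence normalised the signal, and concentration-effect curves were fitted to fusion, red and ratio data.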
# MCF10A rerep: DNA re-replication induction in MCF 10a cells; MCF 10A DNA re-replication, Hoechst nuclear intensity, 48 h; Potency, µM (highest dose often 46.1 µM), for inactives: at the top dose activity, positive = re-replication, usual class: activators; 2.9% of 350,000 active; AID 624296; further: potency means the concentration at half of the fitted maximal effect; % of control where 0% means no effect; nearly all actives have a fitted effect of over 50% in size
# IL1B secr inh: inflammasome signaling inhibition, IL-1 beta readout; THP-1 LPS/ATP IL-1B secretion, AlphaLISA, 16 h; stronger effect = lower value; activity change, % at 57.5 µM; 4.7% of 360,000 active; in the data active means activity change below about -50%; inconclusive means mostly about -30% to -49%; further: on the % scale 0 is the no-effect control and ±100 the full control effect
#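 THP-1 cells pretreated 1 hr with compounds (up to 57.5 uM final), then stimulated with LPS (250 ng/mL final) plus ATP (1.25 mM final); secreted IL-1B measured by AlphaLISA after 16 hr, decreased signal indicating inhibition.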
# SW480 rerep: DNA re-replication induction in SW480 cells | AID 624297 | Potency, µM (doses to about 46.1 µM), for inactives: top-dose re-replication activation, actives largely listed as activators | 1.8% of 340,000 active | SW480 DNA re-replication, Hoechst DNA content imaging, 48 h; further: potency means the concentration at half of the fitted maximal effect; % of control where 0% means no effect; nearly all actives have a fitted effect of over 55% in size
#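 Readout is total intensity of Hoechst-stained nuclei, excited at 405 nm and collected at 500-530 nm. Compound treatment lasted 48 hr at 37 C in 5% CO2 before staining.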
# DT40 TDP1 CPT: growth inhibition of DT40 Tdp1-/-;hTDP1 cells with camptothecin (screen for TDP1 inhibitors) | chicken DT40 Tdp1-/-;hTDP1 cells + 20 nM CPT, ATP luminescence, 48 h | Potency, µM (doses to about 46.2 µM), for inactives: at the highest dose activity change, negative = growth inhibition, most hits filed as inhibitors | 12% of 420,000 active; further: potency means the concentration at half of the fitted maximal effect; on the % scale 0 is the no-effect control and ±100 the full control effect; nearly all actives have a fitted effect of over 55% in size
#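 Chicken DT40 Tdp1-/- cells complemented with human TDP1, 400 cells/well, exposed to compounds plus 20 nM camptothecin for at least 48 h at 37 C; viability read as ATP content by CellTiter-Glo luminescence.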
# The depositor's hits bear a star; ? = inconclusive; · = not tested or not shown; [ ] = remark or other dose. Unless noted, the call rests on the fitted dose curve; in most records, active means well fitted curve in the direction sought with a large enough effect; inconclusive means small, poorly fitted or top-dose-only effect, or another doubt; inactive means no such curve, though single readings can be large; an effect the other way counts as inactive or inconclusive.
SMILES,DT40 TDP1 no CPT,Chronic BCR inh,MCF10A rerep,IL1B secr inh,SW480 rerep,DT40 TDP1 CPT
Cc1nn(-c2ccccc2)c(Cl)c1/C=C(\C#N)C(=O)NC(C)C,?,?,23.1µM*,-102.4*,?,1.5%
O=C(c1ccc2c(c1)N(Cc1ccc(Cl)cc1)C(=O)c1ccccc1S2(=O)=O)N1CCc2ccccc21,7.31µM*,·,·,·,·,5.8µM*
Cc1cccc(C(=O)NC(=O)Nc2ccc(-n3nc(C(F)(F)F)cc3C(F)(F)F)cc2)c1,-26.3%,·,·,·,·,-9.9%
Cn1ncc2c(=O)[nH]nnc21,-2.4%,·,-0.4%,0.5,-0.7%,25.4%
CCC(C)NC(=O)c1ccc(N2CC3CC(C2)c2cccc(=O)n2C3)c(NC(=O)c2ccc(Br)o2)c1 (centres undefined),-29.6%,1.2%,-0.2%,-11.7,1.4%,-28.3%
Cc1cnc(C)c(-c2cccc3c2OC(CNC(=O)CN2C(=O)c4ccccc4C2=O)C3)n1 (centres undefined),-1.7%,·,·,·,·,12.5%
CC12CCC(=O)C=C1CCC1C2C(O)CC2(C)C1CCC2(O)C(=O)COC(=O)COCC(=O)O (centres undefined),-12.2%,·,8.6%,-50.3*,2.7%,12.0%
O=C(NCc1cccc(Cl)c1)c1ccc(-n2ccnc2)c2ccoc12,?,·,·,-23.7,·,?
COc1ccccc1N1CCN(/N=C/c2cc([N+](=O)[O-])ccc2Cl)CC1,18.9%,-3.8%,0.581µM*,5.3,-79.4%,-9.6%
O=c1c(-c2cccc(Cl)c2)nc2cncnc2n1Cc1ccc(F)cc1,-21.3%,·,·,·,·,1.3%
Cc1cccc(CN2C(=O)c3ccccc3S(=O)(=O)c3ccc(C(=O)N4CCN(c5cc(C)ccc5C)CC4)cc32)c1,-28.2%,·,·,·,·,-21.2%
CC(C)(C)C(=O)N1CCN(c2ccc(NC(=O)c3ccc([N+](=O)[O-])o3)cc2)CC1,6.51µM*,?,1.84µM*,-96.1*,1.84µM*,2.59µM*
c1coc(CNc2nc3sc4c(c3c3ncnn23)CCCC4)c1,11.6µM*,6.8%,12.9%,-3.8,-6.6%,?
Cc1c(C(=O)N2CCN(C(C)C)CC2)sc2ncnc(NCc3ccco3)c12,3.2%,·,·,·,·,17.7%[9.04 µM]
COc1cc(C2Nc3ccc4ncccc4c3C3=C2C(=O)CCC3)ccc1O (centres undefined),3.66µM*,?,16.4µM*,8.6,20.6µM*,5.8µM*
O=S(=O)(c1ccccc1)N1N=C(c2ccccc2)CC1c1ccccc1F (centres undefined),?,0.0%,?,-22.1,0.9%,16.4µM*
NC(=O)c1ccc(NC(=O)COC(=O)c2ccc(Br)c(S(=O)(=O)N3CCOCC3)c2)cc1,-1.1%,·,0.5%,-60.2*,0.7%,-9.1%
COc1ccc(OC)c(C2C3=C(CCCC3=O)Nc3nnnn32)c1 (centres undefined),-14.9%,11.9%,-0.2%,11.9,0.6%,-9.8%
CCC(C)NC(=O)C1CCC(CNS(=O)(=O)c2ccc(Cl)cc2)CC1 (centres undefined),-3.6%,-1.0%,·,·,·,-27.3%
CCOc1ccc(C(=O)N2CCc3cc(OC)c(OC)cc3C2)cc1OCC,29.1µM*,0.1%,1.0%,-3.3,6.2%,?
COC(=O)Cc1c(C)c2ccc(OCC(=O)N(C)C3CCS(=O)(=O)C3)cc2oc1=O (centres undefined),8.1%,2.9%,-1.3%,-1.0,-4.4%,-12.2%
CCc1ccccc1NC(=O)CSc1ncc2c(n1)-c1ccccc1N(Cc1ccc(C)cc1)S2(=O)=O,-22.1%,·,·,·,·,-10.7%
Cc1ccc(C)c(N2CCN(S(=O)(=O)c3cc(Br)cc4c3N(C(=O)C3CC3)CC4)CC2)c1,-4.6%,·,·,·,·,2.8%
NC(=O)c1ccccc1NC(=O)Cn1nc(Cc2cccnc2)c2ccccc2c1=O,?,·,·,·,·,-25.8%
CCOC(=O)c1cccc(NC(=O)c2cc3c(-c4cccc(OC)c4)nn(C)c3s2)c1,16.4µM*,·,·,·,·,16.4µM*
SMILES,DT40 TDP1 no CPT,Chronic BCR inh,MCF10A rerep,IL1B secr inh,SW480 rerep,DT40 TDP1 CPT
COc1cc2cc(C(=O)NC(C)c3cccc4ccccc34)c(N)nc2cc1OC (centres undefined),16.4µM*,·,·,?,·,25.9µM*
C[C@@]12CCC=C[C@H]1[C@H](c1ccc3ccccc3c1Br)N(Cc1ccccc1)C2=O,18.4µM*,?,?,-54.5*,18.1%,?
c1ccc(C2OC3c4cccc5cccc(c45)C3N2c2ccccc2)cc1 (centres undefined),-12.3%,16.2%,18.4µM*,89.6,?,-6.1%
O=S(=O)(Nc1ccccc1)c1ccc(-c2csnn2)cc1,23.1µM*,-4.5%,0.0%,?,?,?
Clc1ccc(-c2nnc(-c3ccco3)nc2N2CCCCC2)cc1,20.6µM*,6.7%,?,-23.6,-2.3%,20.6µM*
Cc1cc(OCCCn2c(CCNC(=O)C3CCCCC3)nc3ccccc32)ccc1Cl,7.31µM*,·,·,·,·,6.51µM*
C/C(=N\NC(=S)Nc1c(C)cccc1C)c1cc2ccccc2o1,2.06µM*,?,?,5.6,12.5%,3.26µM*
CCOC(=O)c1c(SCCN2CCCCC2)n(-c2ccccc2)c(=S)n(-c2ccccc2)c1=O,4.11µM*,·,9.2µM*,0.0,11.6µM*,2.91µM*
O=C(CCNC(=O)c1ccc([N+](=O)[O-])cc1)Nc1cccc(S(=O)(=O)N2CCCCC2)c1,?,?,-6.3%,?,1.9%,?
COc1ccccc1NC(=O)CN1CCN(c2ccccc2OC)CC1,?,1.7%,0.5%,3.7,-2.1%,-24.9%
CN(Cc1ccc(F)cc1)S(=O)(=O)c1nnc(NC(=O)c2ccccc2)s1,?,?,?,-6.3,-3.8%,-13.7%
CC1Cc2ccccc2N1S(=O)(=O)c1cccc(C(=O)NC2CC2)c1 (centres undefined),13µM*,2.5%,-0.7%,-1.4,1.4%,18.4µM*
COc1ccc(COC(=O)C2CCN(C(=O)c3ccc(Cl)cc3)CC2)cc1F,?,-4.3%,14.6µM*,0.0,2.3%,?

# Screening data deposited in PubChem by National Center for Advancing Translational Sciences (NCATS).
